# Assay outcomes deposited in PubChem by National Center for Advancing Translational Sciences (NCATS).
# TRPV1 ag – human TRPV1 agonism; 0.19% of 320,000 active; Q8NER1; TRPV1-expressing cells, Fluo-8 calcium influx, agonist mode; activation, % at 8.33 µM; in the data active = activation above about 80%; inconclusive = between about 30% and that limit; also: 0% is about no effect
#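 Fluo-8 calcium influx in TRPV1-expressing cells, kinetic read (ex 480/em 520 nm). Compound added and read 3 min for agonist activity, followed by capsaicin at EC20 final and 2 min further read for enhancement.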
# VP16 counter – Gal4-VP16 reporter inhibition counter-screen. Potency, µM (doses to about 53.6 µM), without a hit: top-dose activity, negative = inhibition, usual class: inhibitors. Drosophila S2 Gal4-VP16 UAS-luciferase, luminescence, 20 h. 3.5% of 310,000 active. AID 2546;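 also: Gal4-VP16 expression switched on by copper sulfate through the metallothionein promoter; potency is read from the fitted curve at half-maximal effect; % is scaled to controls: 0 for no effect and ±100 for the full control effect; nearly all actives have a fitted effect of over 50% in size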
# RORg inh – blocks mouse ROR gamma transcriptional activity; P51450; Potency, µM (titrated, usually from 53.6 µM), for inactives: top-dose activity change, negative = inhibition, usual class: inhibitors; Drosophila S2 Gal4-RORgamma UAS-luciferase reporter, 20 h; 5.4% of 310,000 active; also: potency is read from the fitted curve at half-maximal effect; % is scaled to controls: 0 for no effect and ±100 for the full control effect; nearly all actives have a fitted effect of over 60% in size
# Target sequence (P51450 whole entry, looked up, the tested form may be a part): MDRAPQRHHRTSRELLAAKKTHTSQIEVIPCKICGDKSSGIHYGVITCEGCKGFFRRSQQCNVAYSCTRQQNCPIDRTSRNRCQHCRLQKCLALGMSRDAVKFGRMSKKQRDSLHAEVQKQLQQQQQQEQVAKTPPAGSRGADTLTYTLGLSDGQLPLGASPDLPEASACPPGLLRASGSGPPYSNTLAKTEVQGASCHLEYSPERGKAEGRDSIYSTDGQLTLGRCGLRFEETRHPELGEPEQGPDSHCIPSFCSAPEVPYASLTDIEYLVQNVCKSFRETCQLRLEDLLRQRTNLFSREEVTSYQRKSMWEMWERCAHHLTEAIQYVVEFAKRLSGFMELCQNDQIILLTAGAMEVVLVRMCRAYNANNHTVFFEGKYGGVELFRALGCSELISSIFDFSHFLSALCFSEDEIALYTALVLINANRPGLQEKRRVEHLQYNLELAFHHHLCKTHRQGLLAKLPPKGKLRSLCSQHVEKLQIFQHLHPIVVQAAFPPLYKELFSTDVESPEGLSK
#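 Stably transfected Drosophila Schneider cells are the test system, with ROR gamma fused to Gal4 and luciferase under UAS control; luminescence is read after 20 hr of 700 uM copper sulfate induction at ambient temperature.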
# TRPV1 potentiator – potentiators of human vanilloid receptor 1 (TRPV1); potentiation, % at 8.33 µM; TRPV1-expressing cells, Fluo-8 calcium influx, capsaicin EC20 potentiation; Q8NER1; 0.02% of 320,000 active; in the data active = potentiation above about 80%; inconclusive = between about 30% and that limit; also: 0% is about no effect
#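 Fluo-8 calcium influx in TRPV1-expressing cells, kinetic read (ex 480/em 520 nm). Compound added and read 3 min for agonist activity, followed by capsaicin at EC20 final and 2 min further read for enhancement.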
# uPA surface inh – blocks generation of uPA at the cell surface; cell surface uPA generation assay, qHTS; Potency, µM (highest dose often 38.3 µM), for the others: top-dose activity change, negative = inhibition, actives largely listed as inhibitors; 0.31% of 330,000 active; AID 540303; active = well fitted inhibition curve with a large enough effect; inconclusive = small, poorly fitted or top-dose-only effect; inactive = no such curve, though single readings can be large or run the other way; tested in mouse RAW 264.7 cells; also: potency is read from the fitted curve at half-maximal effect; % is scaled to controls: 0 for no effect and ±100 for the full control effect; nearly all actives have a fitted effect of over 55% in size
# Starred values were filed as active, the others as inactive; ? = inconclusive; / = not tested or not shown. This is a sample that favours compounds with a hit; in the whole collection about 5.8% have one here. Unless noted, calls follow the shape of the dose curve; as a rule, active = well fitted curve in the direction sought with a large enough effect; inconclusive = small, poorly fitted or top-dose-only effect, or another doubt; inactive = no such curve, though single readings can be large; an effect the other way counts as inactive or inconclusive.
SMILES,TRPV1 ag,VP16 counter,RORg inh,TRPV1 potentiator,uPA surface inh
CCOC(=O)c1cc(C#N)c(=S)[nH]c1C,-3,-14%,13µM*,14,-12%
O=C1C[C@H](c2ccc(-c3ccccc3)cc2)N1S(=O)(=O)c1ccccc1[N+](=O)[O-],/,-12%,11%,/,/
C/C(=N\NC(=O)c1ccccc1)c1cccc(Br)c1,11,?,-121%,1,0%
CC(C)CC(/C(O)=C(\C#N)c1nc2ccccc2[nH]1)N1C(=O)c2ccccc2C1=O (configuration not stated),23,20µM*,7.9µM*,-21,-10%
O=C(NC1CC2CCCC(C1)N2S(=O)(=O)c1ccccc1)c1ccccc1 (configuration not stated),?,13µM*,?,-15,5%
CCN(CC(=O)Nc1ccc(Cl)c(C(F)(F)F)c1)CC(=O)NC1CCS(=O)(=O)C1 (configuration not stated),4,?,2%,7,-18%
Cc1cs/c(=N/C(=S)Nc2ccccc2)n1C,5,10µM*,1.6µM*,5,0%
COC(=O)CC/C(=N/Nc1ccc(Cl)c(Cl)c1)C(=O)OC,5,-5%,24%,5,4%
CCn1c(=O)c(C(=O)NCc2ccccc2)c(O)c2ccccc21,14,16µM*,?,7,12%
Cc1cccc(C)c1OCCNC(=O)CCC(=O)c1ccccc1,25,?,1%,-27,-2%
O=C(c1ccccc1)C(CCC(CN1CCOCC1)C(=O)c1ccccc1)CN1CCOCC1 (configuration not stated),18,7.9µM*,?,-11,-9%
Cc1ccc2oc(C(=O)N3CCC(O)(c4ccccc4)CC3)c(C)c2c1,?,/,/,-6,4%
CN(C)C(CNC(=S)Nc1ccc(Cl)cc1)c1cccnc1 (configuration not stated),1,5%,9%,-2,1%
CCCCCCCn1c2c(c(=N)c3c1CCC3)CCCC2,5,5.6µM*,6.3µM*,2,-21%
O=S(=O)(/N=C(/Nc1ccc(Cl)c(S(=O)(=O)N2CCOCC2)c1)c1ccc(F)cc1)c1ccccc1,?,-6%,-8%,-2,0%
Cc1nn(C)c(C)c1N1C(=O)c2cccc3c(N)ccc(c23)C1=O,93*,-1%,-5%,-16,-3%
O=C(NNC(=O)C1CC=CCC1C(=O)O)c1ccc(Cl)cc1 (configuration not stated),7,13%,3%,-10,3%
O=C(CCc1ccccc1)NNC(=O)c1ccccn1,1,?,10µM*,7,?
CN(C)Cc1ccccc1Sc1ccc(Br)cc1,0,-2%,-30%,5,10%
C=CCn1c(-c2cc3cccc(OC)c3o2)n[nH]c1=S,-2,?,3.5µM*,1,8%
O=C(N/N=C/C=C/c1ccccc1)c1ccc(Br)cc1,16,4.5µM*,3.2µM*,-13,-4%
CCCc1ccc(OCC(O)CN2CCN(c3ccccn3)CC2)cc1 (configuration not stated),0,1%,-7%,?,1%
O=C(Cc1ccccc1)N/N=C/c1cc(Br)cc(Cl)c1O,?,1.3µM*,0.56µM*,-6,0%
c1ccc(-c2noc(-c3ccno3)n2)nc1,/,-1%,23%,/,18%
COC(=O)c1ccccc1C[C@]1(C(=O)OC)C=C[C@H](C)[C@@H](c2ccccc2)N1C(=O)C(F)(F)F,/,-19%,-11%,/,/
